The record followed here is PubChem BioAssay (NCATS).

Experiment [1] can be described thus: Quantitative High-Throughput drug screen in 47 multiple myeloma cell lines against the NCATS MIPE library collection: SKMM1_PLB cell viability assay (AID 1919863). Further: nearly all actives have a fitted effect of over 35% in size. Conditions: SKMM1 myeloma viability, CellTiter-Glo ATP, 48 h; viability: active compounds read low. In a few lines: (§1)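 500 cells/well; MIPE 4.0 drugs pin-transferred; 48 h, 37C, 5% CO2. CellTiter-Glo, 5 min RT, luminescence. Controls: DMSO 100%, media 0%.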
(Cellular ATP, detected with luciferase, serves as a proxy for viable cell number.)

Experiment [2] can be described thus: Quantitative High-Throughput drug screen in 47 multiple myeloma cell lines against the NCATS MIPE library collection: XG6_PLB cell viability assay (AID 1919865). Further: nearly all actives have a fitted effect of over 40% in size. In a few lines:
as §1

Experiment [3] is described as follows: Quantitative High-Throughput drug screen in 47 multiple myeloma cell lines against the NCATS MIPE library collection: XG1_PLB cell viability assay (AID 1919866). Further: nearly all actives have a fitted effect of over 35% in size. In outline:
as §1

The nature of experiment [4]: Quantitative High-Throughput drug screen in 47 multiple myeloma cell lines against the NCATS MIPE library collection: VP6_DJ cell viability assay (AID 1919867). Further: nearly all actives have a fitted effect of over 40% in size. In a few lines: as §1
Experiment [5] is described as follows: Quantitative High-Throughput drug screen in 47 multiple myeloma cell lines against the NCATS MIPE library collection: RPMI8226_ATCC cell viability assay (AID 1919871). Further: nearly all actives have a fitted effect of over 30% in size. In outline:
as §1

Experiment [6] can be described thus: Quantitative High-Throughput drug screen in 47 multiple myeloma cell lines against the NCATS MIPE library collection: OPM2_DSMZ cell viability assay (AID 1919872). Further: nearly all actives have a fitted effect of over 30% in size. In a few lines:
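Luminescent ATP measurement with CellTiter-Glo gives viability, scaled between DMSO-only wells (100%) and media-only wells (0%). Cells, 500 per well, faced library compounds for 48 hours at 37C.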

A short description of experiment [7]: Quantitative High-Throughput drug screen in 47 multiple myeloma cell lines against the NCATS MIPE library collection: UTMC2_PLB cell viability assay (AID 1919868). Further: nearly all actives have a fitted effect of over 55% in size. Conditions: CellTiter-Glo ATP luminescence, 48 h; viability (% of DMSO control): at 45.8 µM (top of the series). In outline:
as §1

Experiment [8] is described as follows: Quantitative High-Throughput drug screen in 47 multiple myeloma cell lines against the NCATS MIPE library collection: PE2_PLB cell viability assay (AID 1919869). Further: nearly all actives have a fitted effect of over 35% in size. In a few lines: as §1
The nature of experiment [9]: Quantitative High-Throughput drug screen in 47 multiple myeloma cell lines against the NCATS MIPE library collection: PCM6_Riken cell viability assay (AID 1919870). Further: nearly all actives have a fitted effect of over 30% in size. In a few lines:
as §1

Experiment [10] can be described thus: Quantitative High-Throughput drug screen in 47 multiple myeloma cell lines against the NCATS MIPE library collection: U266_ATCC cell viability assay (AID 1919864). Further: nearly all actives have a fitted effect of over 35% in size. In outline:
as §1

Molecules are shown by their SMILES. Records with an inconclusive call do not appear. Values without a mark were called inactive. Activity calls are given as the source filed them. The call rests on the fitted dose curve; in most records, active means well fitted cell-killing curve with a large enough effect; inconclusive means small, poorly fitted or top-dose-only effect, or effect the other way; inactive means no such curve, though single readings can be large or run the other way.
Potency means the concentration at half of the fitted maximal effect.

With `O=C1C(CCC(O)c2ccc(F)cc2)C(c2ccc(O)cc2)N1c1ccc(F)cc1` (configuration not stated), in experiment [1], the viability was 99.3%. Further, the Potency in experiment [2] was 2.09 µM (active); in [4], 3.32 µM (active). Besides, the Potency result in experiment [3], in [5] and in experiment [6] was “inactive” in each case.

On to `CC1(C)[C@H]2CC[C@]3(C)[C@@H](C(=O)C=C4[C@@H]5C[C@@](C)(C(=O)O)CC[C@]5(C)CC[C@]43C)[C@@]2(C)CC[C@@H]1O`, for which the Potency in [1] was 11.8 µM (active). The Potency entry in [2], in experiment [3], in experiment [7], in experiment [8], in experiment [9] and in experiment [5] was “inactive” each time. Besides, in experiment [6], the Potency entry is “inactive”.

Turning to `CNC(=O)c1cc(Oc2ccc(NC(=O)Nc3ccc(Cl)c(C(F)(F)F)c3)c(F)c2)ccn1`, the Potency was 20.9 µM (active) in experiment [1]; 0.935 µM (active) in [2]; 2.64 µM (active) in experiment [3]; 2.96 µM (active) in experiment [4]; 3.72 µM (active) in experiment [7]; 18.7 µM (active) in [6].

As for `CC[C@H](C)C(=O)O[C@H]1C[C@H](O)C=C2C=C[C@H](C)[C@H](CC[C@@H](O)C[C@@H](O)CC(=O)O)[C@H]21`, in experiment [1], the viability was 102%. Also, the Potency result in [2], in experiment [3], in experiment [7], in experiment [8], in [9] and in experiment [6] was “inactive” in each case.

As for `CN1CCC[C@H]1CCO[C@](C)(c1ccccc1)c1ccc(Cl)cc1`, the viability in [1] was 84.5%. Moreover, the Potency is 18.7 µM (active) in experiment [2], 18.7 µM (active) in [3], 18.7 µM (active) in experiment [4] and 14.8 µM (active) in experiment [7]. Also, the Potency entry in experiment [5] and in experiment [6] was “inactive” each time.

For the compound `CN(C)CCCNC(=O)c1ccc(-c2cc(O)c3ncccc3c2)cc1`, the values for the Potency in experiment [1], in experiment [10] and in experiment [5] were 14.8 µM (active), 20.9 µM (active) and 18.7 µM (active), respectively. Besides, the Potency result in experiment [9] was “inactive”.

`CNC1[C@H](O)C(O[C@@H]2C(O)C(O[C@H]3O[C@H]([C@@H](C)NC)CC[C@H]3N)[C@@H](N)C[C@H]2N)OC[C@]1(C)O` (some centres not stated): the viability in [1] was 103%. Also, the Potency result in experiment [2], in experiment [9], in [5] and in [6] was “inactive” each time. In addition, the Potency in experiment [3] was 18.7 µM (active).

On to `COc1ccc(-c2ccc3ncc4c(c3c2)n(-c2ccc(N3CCNCC3)c(C(F)(F)F)c2)c(=O)n4C)cn1`, for which the results for the Potency in [1], in experiment [10] and in experiment [5] were 0.526 µM (active), 0.118 µM (active) and 0.332 µM (active), respectively.

Regarding `NC1(C(=O)N[C@@H](CCO)c2ccc(Cl)cc2)CCN(c2ncnc3[nH]ccc23)CC1`, the Potency in experiment [1] was 5.9 µM (active); in [2] it was 20.9 µM (active); in experiment [3], 4.18 µM (active); in experiment [4], 0.235 µM (active); in [7] it was 0.235 µM (active); in experiment [8], 5.9 µM (active). The Potency is 5.26 µM (active) in experiment [9], 6.62 µM (active) in experiment [5] and 13.2 µM (active) in experiment [6].

As to `COc1ccc(-c2cc(=O)c3c(O)cc(O[C@@H]4O[C@H](CO[C@@H]5O[C@@H](C)[C@H](O)[C@@H](O)[C@@H]5O)[C@@H](O)[C@H](O)[C@@H]4O)cc3o2)cc1O`, the viability in experiment [1] was 120%. The Potency in experiment [2] is 9.35 µM (active); in [3] it was 8.33 µM (active); in [4], 14.8 µM (active); in experiment [8], 23.5 µM (active); in experiment [9], 11.8 µM (active). Further, in experiment [5], the Potency result was “inactive”.

Turning to `CC(C)C[C@@H](C(=O)N[C@H](C(=O)OC1CCCC1)c1ccccc1)[C@H](O)C(=O)NO`, the Potency in experiment [1] is 20.9 µM (active); in experiment [2], 14.8 µM (active); in experiment [4], 16.6 µM (active); in experiment [7], 16.6 µM (active); in [8] it was 29.6 µM (active); in experiment [9], 18.7 µM (active).

Regarding `COc1ccc(-c2nc3ccc(C4=NNC(=O)CC4C)cc3[nH]2)cc1` (configuration not stated), in experiment [1], the viability is 101%. Also, the Potency entry in [2], in experiment [3], in [8], in experiment [9], in experiment [5] and in experiment [6] was “inactive” each time.

On to `COc1cc([C@H]2Oc3cc([C@H]4Oc5cc(O)cc(O)c5C(=O)[C@H]4O)ccc3O[C@H]2CO)ccc1O`, for which the results for the Potency in experiment [1], in experiment [2] and in [3] were 23.5 µM (active), 14.8 µM (active) and 16.6 µM (active), respectively.

For `COc1cc(Cl)cn2c(-c3cccc(NC4CNC4)n3)cnc12`, the Potency in [1] is 9.35 µM (active); in experiment [2], 2.96 µM (active); in experiment [3], 11.8 µM (active); in experiment [4], 14.8 µM (active); in experiment [7] it was 20.9 µM (active); in experiment [9], 14.8 µM (active).

`Clc1ccc(COC(Cn2ccnc2)c2ccc(Cl)cc2Cl)c(Cl)c1` (configuration not stated): the Potency in experiment [1] was 20.9 µM (active); in experiment [2] it was 18.7 µM (active); in experiment [4] it was 18.7 µM (active); in experiment [9], 20.9 µM (active).

Take `Cc1cccc(Nc2nc(N[C@@H]3CCCC[C@H]3N)ncc2C(N)=O)c1`: the Potency was 23.5 µM (active) in [1]; 0.743 µM (active) in [2]; 9.35 µM (active) in [3]; 5.26 µM (active) in experiment [4]; 9.35 µM (active) in [7]; 18.7 µM (active) in experiment [8]. In [9], the Potency is 7.43 µM (active).

Take `CC1(COc2ccc3c(c2)ncn3-c2ccc3cccc(N4CCC(N)CC4)c3n2)COC1`: the Potency is 16.6 µM (active) in experiment [1], 0.059 µM (active) in [10], 0.0148 µM (active) in [8] and 0.743 µM (active) in experiment [6].

In the case of `Cc1ccc(S(=O)(=O)Nc2nc3ccccc3nc2Nc2ccc3nsnc3c2)cc1`, the Potency in experiment [1] was 7.24 µM (active); in [4], 0.645 µM (active); in experiment [7], 1.02 µM (active).

In the case of `O=C(Nc1ccc(OC(F)(F)F)cc1)c1sccc1NCc1ccnc2ccccc12`, the Potency is 18.7 µM (active) in experiment [1]; 5.9 µM (active) in [3]; 16.6 µM (active) in experiment [4]; 23.5 µM (active) in experiment [7]; 20.9 µM (active) in experiment [8]; 18.7 µM (active) in experiment [6].

For `NS(=O)(=O)c1ccc(Nc2nc(OCC3CCCCC3)c3[nH]cnc3n2)cc1`, the Potency in experiment [10] was 20.9 µM (active); in experiment [2] it was 2.96 µM (active); in experiment [3], 2.64 µM (active); in [4], 16.6 µM (active); in experiment [7], 11.8 µM (active); in experiment [8], 16.6 µM (active). The Potency in experiment [9] was 10.5 µM (active). Besides, the Potency result in [5] is “inactive”.

The viability is a read-out of living cells in per cent, often relative to untreated cells.
